# Screening data (PubChem BioAssay)
# A selection: hits, their analogues and other compounds. The true share with any hit is near 9.9%.
# ALDH1A1 block – qHTS Assay for Inhibitors of Aldehyde Dehydrogenase 1 (ALDH1A1); Aldehyde dehydrogenase 1A1 (Homo sapiens), P00352; Purified ALDH1A1, NADH fluorescence, propionaldehyde substrate; Potency, µM (series often up to 75.3 µM), for inactives: at the top dose activity, negative = inhibition, most hits filed as inhibitors; 220,000 compounds, 7.3% hits; AID 1030, 2008;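 also: plate controls were no enzyme wells and a reference inhibitor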
# Tau FP inhib – qHTS for Inhibitors of Tau Fibril Formation, Fluorescence Polarization. Microtubule-associated protein tau (Homo sapiens), P10636. K18 P301L tau heparin fibrillization, Alexa594 FP, 6 h. Potency, µM (highest dose often 57.7 µM), for the others: at the top dose activity, negative = inhibition, most hits filed as inhibitors. 280,000 compounds, 0.39% hits; active = well fitted curve in the direction sought with a large enough effect; inconclusive = small, poorly fitted or top-dose-only effect, or another doubt; inactive = no such curve, though single readings can be large; an effect the other way counts as inactive or inconclusive; also: nearly all actives have a fitted effect of over 55% in size
#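 Human tau K18 […] P301L fragment, 15 uM unlabeled plus 0.24 uM Alexa 594-labeled tau (final), with compound and 20 uM heparin in 100 mM sodium acetate pH 7; 6 hr at 37 C, then Alexa 594 FP read.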
# Tau ThT inhib – qHTS for Inhibitors of Tau Fibril Formation, Thioflavin T Binding; Microtubule-associated protein tau (Homo sapiens), P10636; 270,000 compounds, 2.1% hits; recombinant tau K18 P301L, heparin-induced fibrillization, ThT fluorescence; Potency, µM (series often up to 57.4 µM), without a hit: at the top dose activity, negative = inhibition, actives largely listed as inhibitors; active = well fitted curve in the direction sought with a large enough effect; inconclusive = small, poorly fitted or top-dose-only effect, or another doubt; inactive = no such curve, though single readings can be large; an effect the other way counts as inactive or inconclusive; also: nearly all actives have a fitted effect of over 55% in size
#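 In this qHTS, human K18 P301L tau is incubated with compound and heparin for 6 hr at 37 C, and Thioflavin T fluorescence then reports fibril load.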
# KDM4E inh – qHTS Assay for Inhibitors of Human Jumonji Domain Containing 2E (JMJD2E); Lysine-specific demethylase 4E (Homo sapiens), B2RXH2; AID 2147, 2009; JMJD2E catalytic domain, FDH-coupled NADH fluorescence (FDH is formaldehyde dehydrogenase); 230,000 compounds, 1.6% hits; Potency, µM (doses to about 57.1 µM), without a hit: top-dose activity change, negative = inhibition, usual class: inhibitors;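 also: 0% = wells with enzyme and -100% = buffer wells without enzyme; nearly all actives have a fitted effect of over 50% in size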
# Target sequence (B2RXH2 1-337 limits assumed): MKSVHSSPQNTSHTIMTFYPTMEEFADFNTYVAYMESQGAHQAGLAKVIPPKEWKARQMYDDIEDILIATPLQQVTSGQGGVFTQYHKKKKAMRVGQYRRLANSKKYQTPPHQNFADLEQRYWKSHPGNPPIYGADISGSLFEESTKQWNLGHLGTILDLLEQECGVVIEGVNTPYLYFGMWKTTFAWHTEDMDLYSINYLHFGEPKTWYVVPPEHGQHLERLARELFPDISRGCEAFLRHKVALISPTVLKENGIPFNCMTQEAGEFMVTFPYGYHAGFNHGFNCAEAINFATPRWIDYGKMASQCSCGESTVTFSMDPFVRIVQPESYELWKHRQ
# Tau fluor counter – Counterscreen qHTS for Inhibitors of Tau Fibril Formation, Fluorescence Polarization; tau K18 P301L Alexa594 fluorescence, heparin fibrillization; Potency, µM (series often up to 57.7 µM), for inactives: at the top dose activity change, negative = decrease; 280,000 compounds, 0.93% hits; active = well fitted curve in the direction sought with a large enough effect; inconclusive = small, poorly fitted or top-dose-only effect, or another doubt; inactive = no such curve, though single readings can be large; an effect the other way counts as inactive or inconclusive; also: nearly all actives have a fitted effect of over 55% in size
#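 Human tau K18 P301L (15 uM unlabeled, 0.24 uM Alexa 594-labeled) in 100 mM sodium acetate pH 7 with 20 uM heparin, 6 hr at 37 C. ThT 30 uM added, 1 hr ambient; Alexa 594 FP and total fluorescence read at 555/632 nm.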
# HPGD block – qHTS Assay for Inhibitors of HPGD (15-Hydroxyprostaglandin Dehydrogenase); 15-hydroxyprostaglandin dehydrogenase [NAD(+)] (Homo sapiens), P15428; purified HPGD, NADH fluorescence kinetic, PGE2 substrate; Potency, µM, inactives show at the top dose activity change, negative = inhibition, most hits filed as inhibitors; 150,000 compounds, 4.3% hits
# Target sequence (P15428 whole entry, looked up): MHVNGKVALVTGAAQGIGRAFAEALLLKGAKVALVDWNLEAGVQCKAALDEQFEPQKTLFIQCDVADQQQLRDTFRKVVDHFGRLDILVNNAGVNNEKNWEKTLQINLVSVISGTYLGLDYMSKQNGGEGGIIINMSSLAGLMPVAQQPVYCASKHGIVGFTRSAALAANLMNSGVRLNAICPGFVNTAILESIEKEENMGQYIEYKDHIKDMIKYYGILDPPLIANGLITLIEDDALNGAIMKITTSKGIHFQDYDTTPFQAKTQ
#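 20 nM HPGD preincubated 15 min at room temperature with compound in 50 mM Tris-HCl pH 8, 0.01% Tween 20. Started with 1 mM NAD+ and 30 uM prostaglandin E2; NADH fluorescence (360/450 nm) read 5 times over 30-s intervals, last minus first.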
# Starred values were filed as active, the others as inactive; ? = inconclusive; . = no result shown; [ ] = another dose, or the depositor's remark. Unless noted, calls follow the shape of the dose curve; as a rule, active = well fitted inhibition curve with a large enough effect (not every such curve was filed as active); inconclusive = small, poorly fitted or top-dose-only effect, or another doubt; inactive = no such curve, though single readings can be large or run the other way. Unless noted, % is scaled to controls: 0 for no effect and ±100 for the full control effect; potency is read from the fitted curve at half-maximal effect.
SMILES,ALDH1A1 block,Tau FP inhib,Tau ThT inhib,KDM4E inh,Tau fluor counter,HPGD block
COC(=O)C/C=C\[C@@H](C)[C@@H](/C=N\OC[C@@H](O)[C@H]1O[C@H]2OC(C)(C)O[C@H]2[C@@H]1O)OC,-4%[13.5 µM],-3%[11.6 µM],1%[11.5 µM],.,-4%[11.6 µM],.
Cn1nnc2sc3c(c2c1=O)CCCC3,13µM*,-6%,-9%,-1%,-6%,32µM*
Cc1cc(C)c2c(CC(=O)O)coc2c1,-4%,6%,-8%,0%,1%,20µM*
Cc1cc(NS(=O)(=O)c2ccc(Nc3nc(-c4sc(N)nc4C)cs3)cc2)no1,1%,?,20µM*,6%,?,-17%
COc1ccc(-c2nn(CCC#N)cc2/C=N/O)cc1OC,18µM*,10%,5%,1%,7%,.
COc1ccccc1CN1C(=O)[C@@H]2C(CC(N)=O)NC3(C(=O)Nc4c3ccc(Cl)c4C)[C@@H]2C1=O (stereo partly specified),?,-3%,-2%,-2%,0%,.
COc1cc(/C=C/c2ccc3cccc(OC)c3n2)c(OC(C)=O)c([N+](=O)[O-])c1,14%,?,2.8µM*,-6%,?,-3%
CCN(CC)c1ccc(C(=O)NC(=S)Nc2cc(S(=O)(=O)N3CCOCC3)ccc2-n2cncn2)cc1,-6%,1%,12%,?,13%,-13%
O=C(O)CCC(=O)Nc1ccc(S(=O)(=O)N2CCCC2)cc1,-4%,8%,2%,8%,10%,3%
O=C(c1ccccc1Cl)N1CCCCC1CCN1CCOCC1 (stereo unspecified),.,2%,-2%,.,1%,.
Cc1cccc(NC(=O)/C(C#N)=C\c2cc(C)n(-c3ccc(C(=O)O)cc3)c2C)c1,3.2µM*,3%,-6%,-29%,6%,.
CCOc1cc(N2CCOCC2)c(OCC)cc1NC(=O)CN1CCCC1,?,7%,-2%,25µM*,1%,1%
C#CCN(Cc1ccco1)C(=O)c1cc(COc2ccc(F)cc2Cl)on1,?,-3%[2.34 µM],13µM*,?,-64%,.
CCOC(=O)Cc1csc(NC(=O)c2sc3nc4c(C)cc(C)cc4cc3c2N)n1,?,3%,16µM*,?,?,-15%
O=C(CSc1nc2[nH]ncc2c(=O)n1-c1ccccc1Br)NCc1ccccc1Cl,13µM*,2%,-19%,-5%,?,.
CCOC(=O)c1sc2nc(CC(=O)OC)nc(N3CCN(c4ccc(OC)cc4)CC3)c2c1C,0.1µM*,8%,?,-5%,-29%,-11%
CC1(C)OC(=O)C(=NNc2ccc(O)cc2)C(=O)O1,-9%,0%,?,6%,-16%,.
COC(=O)c1ccc(C)c(-n2c(C)cc(C=O)c2C)c1,1.8µM*,-1%,-9%,1%,-10%,-21%
COc1cccc(N2C(=O)CC(Nc3ccc(N4CCOCC4)cc3)C2=O)c1 (stereo unspecified),-1%,1%,14µM*,-13%,-25%,-2%
COc1ccc(NC(=O)CSc2nc(C)cc(C)c2C(=O)Nc2cccc(C)c2)cc1,.,-6%,10%,.,-9%,.
Cn1cnc(S(=O)(=O)N2CCC(C(=O)N3CCN(c4ccc(Cl)cc4)CC3)CC2)c1,.,2%,-1%,.,-3%,.
O=C(CSc1nnc(-c2ccncc2)n1CC1CCCO1)NCc1ccccc1 (stereo unspecified),-1%,2%,-5%,4%,0%,2%
COc1ccc(-n2c(N)c(C(=O)NCC3CCCO3)sc2=S)cc1 (stereo unspecified),?,7%,-6%,3%,-2%,16µM*
O=C(c1ccco1)n1nc(-c2ccccc2)nc1NCc1ccccc1Cl,.,?,-8%,.,-16%,.
O=C1[C@@H]2[C@H](C(=O)N1O)[C@H]1C=C[C@@H]2C1,0.63µM*,6%,-18%,-1%,-5%,-9%
SMILES,ALDH1A1 block,Tau FP inhib,Tau ThT inhib,KDM4E inh,Tau fluor counter,HPGD block
CCS(=O)(=O)n1nc(-c2ccccc2)nc1SC,6%,0%,-8%,-5%,-6%,-26%
O=C(NCc1ccccc1Cl)c1ccc(Br)o1,?,-11%,-7%,9%,-8%,.
O=C(CCC1CCCN(Cc2ccc3c(c2)CCO3)C1)NCc1ccc(F)c(F)c1 (stereo unspecified),11%,3%,-7%,3%,-12%,.
O=Cc1ccc(OC(=O)c2cc(Cl)nc3ccccc23)cc1,14µM*,8%,?,-13%,9%,-30%
Cc1ccc(Nc2nc(-c3ccc(O)c(O)c3)cs2)nc1,-93%,14%,10µM*,?,14µM*[quencher],.
CC(C)c1ccc(C2C3CSCC=C3C(C#N)=C(N)C2(C#N)C#N)cc1 (stereo unspecified),16µM*,-9%,?,?,-22%,?
C=CCNC(=O)/C(C#N)=C/c1ccc(C(=O)O)cc1,6%,-3%,-2%,-1%,2%,.
C[C@H](NC(=O)N1CCc2nc(-c3ccccc3)c3c(c2C1)CO[C@@H](C)C3)c1ccccc1,1%[13.5 µM],12%[11.6 µM],-4%[11.5 µM],18%[11.4 µM],0%[11.6 µM],-5%
O=C(NCCCN1CCCC1)c1ccc(Cn2c(=S)[nH]c3ccc(Br)cc3c2=O)cc1,22µM*,17%,?,8%,-29%,.
CCCCN(CC)C(=O)c1cccc(Cl)c1,?,0%,-2%,4%,7%,?
Oc1ccc(-c2nc(-c3ccc(O)c(O)c3)cs2)cc1,11µM*,7%,3.2µM*,28µM*,13µM*[quencher],?
Cc1ccc(C(=O)N(Cc2ccccc2)C(C)(C)C)cc1C,0%,3%,-2%,0%,1%,-9%
CCCc1nc2c(sc3nc4c(cc32)COC(C)(C)C4)c(=O)n1CCN(CC)CC,18µM*,-5%,-3%,-13%,-6%,.
CCCn1c(N2CCN(CC(=O)c3c[nH]c4ccccc34)CC2)nc2c1c(=O)[nH]c(=O)n2C,13µM*,5%,-5%,-5%,-7%,-17%
O=C(C[n+]1cn(C(F)F)c2ccccc21)c1ccc(Br)cc1,8.9µM*,9%,-20%,-8%,1%,.
CCOc1ccc(C2C(=O)N(C3CCCCC3)CC(=O)N2C2CCCC2)cc1OC (stereo unspecified),.,2%,-2%,.,-3%,.
COc1cccc(OCc2nc3ccccc3n2CCOc2ccc(C)cc2)c1,.,-1%,?,.,-18%,.
